From PubChem BioAssay (NCATS) come the findings set out here.

Assay [1] is described as follows: Quantitative High-Throughput drug screen in 47 multiple myeloma cell lines against the NCATS MIPE library collection: OCIMY1_PLB cell viability assay (AID 1918979). Also: nearly all actives have a fitted effect of over 35% in size. The procedure, abridged:
(§1)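 qHTS format: cells plated (500/well), pin-dosed with MIPE 4.0 compounds, kept 48 h at 37 °C. Readout was CellTiter-Glo luminescence, median RLU.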

Assay [2] in a line: Quantitative High-Throughput drug screen in 47 multiple myeloma cell lines against the NCATS MIPE library collection: MM1S_ATCC cell viability assay (AID 1918980). Also: nearly all actives have a fitted effect of over 45% in size. An outline of the steps: as §1
Assay [3] can be described thus: Quantitative High-Throughput drug screen in 47 multiple myeloma cell lines against the NCATS MIPE library collection: KMS28PE_JCRB cell viability assay (AID 1918983). Also: nearly all actives have a fitted effect of over 35% in size. The procedure, abridged: as §1
A short description of assay [4]: Quantitative High-Throughput drug screen in 47 multiple myeloma cell lines against the NCATS MIPE library collection: OCIMY7_PLB cell viability assay (AID 1918987). Also: nearly all actives have a fitted effect of over 65% in size. The note with it: OCI-MY7 myeloma viability, CellTiter-Glo ATP, 48 h; viability (% of DMSO): at 45.8 µM (top of the series). An outline of the steps: as §1
(In general: In ATP-based viability assays light output follows the ATP content of the culture.)

The nature of assay [5]: Quantitative High-Throughput drug screen in 47 multiple myeloma cell lines against the NCATS MIPE library collection: OPM1_PLB cell viability assay (AID 1918989). Also: nearly all actives have a fitted effect of over 40% in size. The procedure, abridged:
as §1

Assay [6] is described as follows: Quantitative High-Throughput drug screen in 47 multiple myeloma cell lines against the NCATS MIPE library collection: MM1R_ATCC cell viability assay (AID 1918981). Also: nearly all actives have a fitted effect of over 35% in size. An outline of the steps: as §1
The nature of assay [7]: Quantitative High-Throughput drug screen in 47 multiple myeloma cell lines against the NCATS MIPE library collection: OCIMY5_PLB cell viability assay (AID 1918988). Also: nearly all actives have a fitted effect of over 65% in size. An outline of the steps: as §1
A short description of assay [8]: Quantitative High-Throughput drug screen in 47 multiple myeloma cell lines against the NCATS MIPE library collection: LP1_DSMZ cell viability assay (AID 1918982). Also: nearly all actives have a fitted effect of over 35% in size. An outline of the steps: as §1
The nature of assay [9]: Quantitative High-Throughput drug screen in 47 multiple myeloma cell lines against the NCATS MIPE library collection: KMS34_JCRB cell viability assay (AID 1918985). Also: nearly all actives have a fitted effect of over 40% in size. An outline of the steps:
as §1

A short description of assay [10]: Quantitative High-Throughput drug screen in 47 multiple myeloma cell lines against the NCATS MIPE library collection: L363_DSMZ cell viability assay (AID 1918984). Also: nearly all actives have a fitted effect of over 40% in size. The note with it: L363 myeloma viability, CellTiter-Glo ATP luminescence, 48 h; viability (% of control): at 45.8 µM (top of the series). An outline of the steps:
as §1

Results filed as inconclusive are left out. The source made the active and inactive calls. Calls follow the shape of the dose curve; as a rule, active = well fitted cell-killing curve with a large enough effect; inconclusive = small, poorly fitted or top-dose-only effect, or effect the other way; inactive = no such curve, though single readings can be large or run the other way.
Potency is read from the fitted curve at half-maximal effect.

As for `O=C(O)Cc1cccc(OCCCN(Cc2cccc(C(F)(F)F)c2Cl)CC(c2ccccc2)c2ccccc2)c1`, the Potency entry in [1] was “inactive”. Besides, the Potency in [2] was 20.9 µM (active); in [3], 23.5 µM (active); in [4], 13.2 µM (active); in assay [5], 18.7 µM (active).

`CCNC(=O)[C@H]1O[C@@H](n2cnc3c(N)nc(NCCc4ccc(CCC(=O)O)cc4)nc32)[C@H](O)[C@H]1O`: the Potency entry in assay [1] and in [5] was “inactive” each time. Also, the results for the Potency in [2], in [6] and in assay [7] were 0.332 µM (active), 0.0526 µM (active) and 0.0662 µM (active), respectively.

On to `CNc1nc(-c2ccc3c(N)n[nH]c3c2)cc(N2C[C@@H](C(=O)NC3CCCCC3)CC[C@@H]2C)n1`, for which the Potency in assay [1] was 18.7 µM (active); in [2] it was 16.6 µM (active); in [8], 2.64 µM (active); in assay [9] it was 20.9 µM (active); in [4] it was 0.0662 µM (active); in [5], 23.5 µM (active).

As for `NC(=O)c1ncn([C@@H]2O[C@H](CO)[C@@H](O)[C@@H]2O)n1`, the Potency result in [1], in [3], in [4] and in assay [5] was “inactive” throughout. For the same compound, in assay [2], the Potency is 8.33 µM (active).

Turning to `O=C1CN2Cc3c(ccc(Cl)c3Cl)N=C2N1`, the Potency result in assay [1] and in assay [10] was “inactive” each time. For the same compound, the Potency in [2] was 18.7 µM (active); in [3] it was 23.5 µM (active); in assay [7], 23.5 µM (active); in [5], 13.2 µM (active).

As to `O=C(Nc1ccccc1)Nc1ccc(-c2ccc(C(=O)[C@H]3CCC[C@H]3C(=O)O)cc2)cc1`, the Potency entry in [1], in assay [8], in [9] and in assay [5] was “inactive” each time. The Potency in [2] was 26.4 µM (active); in assay [7], 20.9 µM (active).

As to `CC[C@H](C)C(=O)O[C@H]1C[C@H](O)C=C2C=C[C@H](C)[C@H](CC[C@@H](O)C[C@@H](O)CC(=O)O)[C@H]21`, the Potency result in [1], in assay [2], in [3], in [10], in assay [9] and in assay [4] was “inactive” each time. Also, the Potency entry in [7] and in assay [5] was “inactive” in each case.

In the case of `CN1CCC[C@H]1CCO[C@](C)(c1ccccc1)c1ccc(Cl)cc1`, the Potency result in assay [1], in assay [8] and in [9] was “inactive” each time. Further, the Potency was 23.5 µM (active) in assay [2], 23.5 µM (active) in assay [3], 26.4 µM (active) in assay [7] and 26.4 µM (active) in assay [5].

Turning to `Cc1cc(-c2ncc(CC(=O)Nc3ccc(-c4cnccn4)cn3)cc2C)ccn1`, in assay [1], the Potency result was “inactive”. Besides, the Potency is 18.7 µM (active) in [2]; 16.6 µM (active) in assay [3]; 14.8 µM (active) in assay [10]; 11.8 µM (active) in assay [7]; 8.33 µM (active) in assay [5].

For `Cc1ccccc1C(C(=O)NC1CCCCC1)N(C(=O)CNc1ccc(C#N)cc1)c1cccc(F)c1` (configuration not stated), the Potency entry in assay [1], in assay [2], in [8], in assay [3], in assay [9] and in assay [4] was “inactive” in each case. The Potency result in [5] was “inactive”.

Regarding `CC(C)C[C@@H](N)[C@H](O)C(=O)N[C@H](C(=O)N[C@H](C(=O)N[C@@H](CC(=O)O)C(=O)O)C(C)C)C(C)C`, the Potency result in assay [1], in assay [8], in [10] and in assay [7] was “inactive” throughout. Further, the Potency is 23.5 µM (active) in [2] and 4.69 µM (active) in assay [5].

For the compound `O=C(Nc1cccc(C(F)(F)F)c1)Nc1cc(S(=O)(=O)NC2CC2)ccc1-c1ccsc1`, in assay [1], the Potency result was “inactive”. The Potency in [2] was 20.9 µM (active); in assay [6] it was 20.9 µM (active); in assay [4], 18.7 µM (active); in [5], 26.4 µM (active).

Turning to `CCCC1OC2C[C@@H]3[C@H]4CCC5=CC(=O)C=C[C@]5(C)[C@H]4C(O)C[C@]3(C)[C@]2(C(=O)CO)O1` (some centres not stated), the Potency result in assay [1] was “inactive”. Also, the Potency in assay [2] is 0.0743 µM (active); in assay [8] it was 0.0066 µM (active); in assay [3], 20.9 µM (active); in assay [10], 0.0662 µM (active); in assay [7], 0.0372 µM (active).

Turning to `Nc1ccc(-c2ccc3ncc4ccc(=O)n(-c5cccc(C(F)(F)F)c5)c4c3c2)cn1`, the Potency is 0.0235 µM (active) in assay [1]; 0.0105 µM (active) in [2]; 0.0166 µM (active) in [3]; 0.0066 µM (active) in assay [9]; 0.0209 µM (active) in assay [4]; 0.0332 µM (active) in assay [7].

Take `Cc1cc(NC(=O)Nc2ccc(N(C)C)cc2)c2cc(F)cc(F)c2n1`: the Potency entry in [1], in assay [3] and in assay [5] was “inactive” each time. In assay [2], the Potency is 16.6 µM (active).

Regarding `N[C@@H](CC(=O)N1CCn2c(nnc2C(F)(F)F)C1)Cc1cc(F)c(F)cc1F`, the Potency result in assay [1] and in assay [8] was “inactive” each time. For the same compound, the Potency in [2] is 26.4 µM (active); in assay [3], 9.35 µM (active).

Regarding `CN(C)CCOc1ccc(C(=C(CCCl)c2ccccc2)c2ccccc2)cc1`, the Potency result in assay [1] is “inactive”. The Potency in assay [2] is 1.18 µM (active); in [6], 23.5 µM (active); in assay [4], 5.9 µM (active); in assay [7], 26.4 µM (active); in assay [5] it was 7.43 µM (active).

As for `C=C1[C@H](n2cnc3c(=O)[nH]c(N)nc32)C[C@H](O)[C@H]1CO`, the Potency result in assay [1] is “inactive”. The Potency in [2] is 14.8 µM (active); in assay [6] it was 5.9 µM (active); in [4], 1.18 µM (active); in assay [5], 2.35 µM (active).

With `CN1C(=O)C(Cc2c[nH]c3ccccc23)NC1=S` (configuration not stated), the Potency entry in assay [1], in [2], in [8], in assay [3], in [10] and in [9] was “inactive” throughout. In addition, the Potency entry in assay [5] is “inactive”.

With `CN(C)N=Nc1nc[nH]c1C(N)=O`, the Potency result in assay [1], in assay [2], in assay [8], in assay [3] and in assay [9] was “inactive” in each case. Further, the Potency is 20.9 µM (active) in [7] and 4.18 µM (active) in assay [5].
